Results on 32 targets are retold here after the supplement of paper PMC10849652.

Of roughly 8,800 targets only a part is listed; those with a hit were picked by preference. About 0.5% of all pairs of compound and target were hits. Values without a mark were called inactive.

Chain of UniProt Q7L523 (Q7L523 whole entry, looked up): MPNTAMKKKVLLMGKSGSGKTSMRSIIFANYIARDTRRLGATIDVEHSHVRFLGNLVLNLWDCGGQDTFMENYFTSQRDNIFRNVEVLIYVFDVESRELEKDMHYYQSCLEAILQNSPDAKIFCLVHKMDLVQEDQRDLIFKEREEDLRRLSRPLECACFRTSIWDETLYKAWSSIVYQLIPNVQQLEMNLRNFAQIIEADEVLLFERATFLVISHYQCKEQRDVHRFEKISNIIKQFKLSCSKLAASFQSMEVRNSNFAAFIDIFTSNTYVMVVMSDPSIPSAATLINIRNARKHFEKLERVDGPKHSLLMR
Chain of UniProt P49792 (P49792 whole entry, looked up): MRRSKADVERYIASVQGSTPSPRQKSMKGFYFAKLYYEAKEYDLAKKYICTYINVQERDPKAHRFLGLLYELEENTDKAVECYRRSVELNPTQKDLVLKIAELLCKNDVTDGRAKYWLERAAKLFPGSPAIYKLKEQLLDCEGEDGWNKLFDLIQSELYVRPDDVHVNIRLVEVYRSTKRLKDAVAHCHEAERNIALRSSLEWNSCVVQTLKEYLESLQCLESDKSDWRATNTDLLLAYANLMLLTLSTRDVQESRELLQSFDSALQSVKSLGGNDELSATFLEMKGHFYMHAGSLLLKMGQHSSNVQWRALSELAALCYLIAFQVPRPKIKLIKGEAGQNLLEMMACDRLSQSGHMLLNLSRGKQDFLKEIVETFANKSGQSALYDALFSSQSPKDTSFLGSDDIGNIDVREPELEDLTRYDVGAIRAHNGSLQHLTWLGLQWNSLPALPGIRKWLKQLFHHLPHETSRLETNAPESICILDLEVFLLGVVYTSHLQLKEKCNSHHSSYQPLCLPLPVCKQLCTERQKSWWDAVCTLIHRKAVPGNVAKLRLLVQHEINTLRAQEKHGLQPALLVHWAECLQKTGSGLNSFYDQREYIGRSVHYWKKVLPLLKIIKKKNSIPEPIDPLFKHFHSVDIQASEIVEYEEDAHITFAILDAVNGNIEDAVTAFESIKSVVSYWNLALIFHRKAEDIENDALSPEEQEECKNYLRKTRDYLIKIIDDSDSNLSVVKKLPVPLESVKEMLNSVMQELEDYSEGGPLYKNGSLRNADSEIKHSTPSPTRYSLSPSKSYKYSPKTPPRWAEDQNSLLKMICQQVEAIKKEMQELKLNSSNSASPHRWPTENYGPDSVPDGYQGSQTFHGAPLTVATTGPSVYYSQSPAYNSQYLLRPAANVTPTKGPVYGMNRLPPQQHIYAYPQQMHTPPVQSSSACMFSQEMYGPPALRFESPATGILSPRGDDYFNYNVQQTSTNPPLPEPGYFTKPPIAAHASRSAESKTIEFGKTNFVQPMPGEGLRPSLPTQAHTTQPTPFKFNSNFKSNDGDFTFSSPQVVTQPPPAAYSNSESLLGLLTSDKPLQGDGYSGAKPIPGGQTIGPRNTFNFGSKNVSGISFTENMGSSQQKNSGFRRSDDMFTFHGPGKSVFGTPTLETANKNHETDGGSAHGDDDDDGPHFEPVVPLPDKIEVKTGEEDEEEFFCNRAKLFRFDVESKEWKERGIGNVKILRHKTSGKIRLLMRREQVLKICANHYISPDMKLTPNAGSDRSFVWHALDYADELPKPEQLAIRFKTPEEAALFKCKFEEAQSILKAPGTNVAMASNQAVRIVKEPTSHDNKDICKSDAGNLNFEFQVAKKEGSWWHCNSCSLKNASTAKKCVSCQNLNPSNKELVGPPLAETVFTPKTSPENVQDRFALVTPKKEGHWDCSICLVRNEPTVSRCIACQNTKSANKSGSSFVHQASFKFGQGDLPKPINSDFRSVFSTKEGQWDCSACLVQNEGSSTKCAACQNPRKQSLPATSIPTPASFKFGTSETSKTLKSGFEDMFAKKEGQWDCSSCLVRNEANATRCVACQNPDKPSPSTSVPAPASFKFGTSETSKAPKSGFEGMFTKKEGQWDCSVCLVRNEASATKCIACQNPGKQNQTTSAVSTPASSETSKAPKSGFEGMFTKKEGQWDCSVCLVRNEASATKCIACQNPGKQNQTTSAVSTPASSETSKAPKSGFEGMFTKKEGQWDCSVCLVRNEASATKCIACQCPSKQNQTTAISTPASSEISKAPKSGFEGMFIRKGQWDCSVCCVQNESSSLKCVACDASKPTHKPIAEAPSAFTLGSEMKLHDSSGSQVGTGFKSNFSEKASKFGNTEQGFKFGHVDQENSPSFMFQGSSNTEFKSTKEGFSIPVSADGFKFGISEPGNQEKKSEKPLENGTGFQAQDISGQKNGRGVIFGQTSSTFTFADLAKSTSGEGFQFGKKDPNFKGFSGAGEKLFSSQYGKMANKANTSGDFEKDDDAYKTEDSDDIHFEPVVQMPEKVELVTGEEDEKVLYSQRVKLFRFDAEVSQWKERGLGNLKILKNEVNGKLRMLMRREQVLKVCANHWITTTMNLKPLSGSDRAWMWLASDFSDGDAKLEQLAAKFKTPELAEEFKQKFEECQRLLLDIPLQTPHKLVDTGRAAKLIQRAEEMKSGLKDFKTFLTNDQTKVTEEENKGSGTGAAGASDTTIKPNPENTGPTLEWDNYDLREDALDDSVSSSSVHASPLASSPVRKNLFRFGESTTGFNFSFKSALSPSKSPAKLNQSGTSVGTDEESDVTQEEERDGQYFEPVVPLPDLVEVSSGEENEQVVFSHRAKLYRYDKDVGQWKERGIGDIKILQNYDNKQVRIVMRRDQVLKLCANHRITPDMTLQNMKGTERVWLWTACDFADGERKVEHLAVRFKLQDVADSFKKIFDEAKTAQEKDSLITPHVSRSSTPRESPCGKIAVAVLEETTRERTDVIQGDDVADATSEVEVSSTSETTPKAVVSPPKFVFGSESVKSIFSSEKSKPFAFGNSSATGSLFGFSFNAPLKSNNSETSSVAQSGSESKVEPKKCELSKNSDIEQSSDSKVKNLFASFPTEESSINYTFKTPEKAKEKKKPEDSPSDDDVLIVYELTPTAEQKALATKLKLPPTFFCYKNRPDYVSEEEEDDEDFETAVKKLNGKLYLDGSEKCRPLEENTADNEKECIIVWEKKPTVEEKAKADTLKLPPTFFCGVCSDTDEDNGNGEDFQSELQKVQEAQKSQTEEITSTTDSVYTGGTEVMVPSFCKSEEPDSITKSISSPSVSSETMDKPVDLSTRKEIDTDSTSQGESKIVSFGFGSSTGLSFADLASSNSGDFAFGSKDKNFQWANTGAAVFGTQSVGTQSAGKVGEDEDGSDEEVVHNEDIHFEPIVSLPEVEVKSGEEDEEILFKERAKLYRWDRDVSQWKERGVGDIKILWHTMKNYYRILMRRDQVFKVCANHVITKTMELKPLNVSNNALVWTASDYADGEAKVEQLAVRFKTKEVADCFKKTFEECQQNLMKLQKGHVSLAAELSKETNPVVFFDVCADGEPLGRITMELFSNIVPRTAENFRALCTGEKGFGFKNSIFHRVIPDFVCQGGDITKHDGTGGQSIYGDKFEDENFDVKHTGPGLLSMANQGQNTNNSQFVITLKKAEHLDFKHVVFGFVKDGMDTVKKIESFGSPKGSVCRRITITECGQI
Chain of UniProt Q9H0U4 (Q9H0U4 whole entry, looked up): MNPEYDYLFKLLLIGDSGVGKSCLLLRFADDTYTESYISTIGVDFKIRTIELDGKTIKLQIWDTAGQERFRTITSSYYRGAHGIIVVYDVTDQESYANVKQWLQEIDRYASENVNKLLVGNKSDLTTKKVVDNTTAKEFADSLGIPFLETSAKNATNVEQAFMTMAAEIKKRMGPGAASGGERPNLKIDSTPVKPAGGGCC
Chain of UniProt Q9UPW6 (Q9UPW6 whole entry, looked up): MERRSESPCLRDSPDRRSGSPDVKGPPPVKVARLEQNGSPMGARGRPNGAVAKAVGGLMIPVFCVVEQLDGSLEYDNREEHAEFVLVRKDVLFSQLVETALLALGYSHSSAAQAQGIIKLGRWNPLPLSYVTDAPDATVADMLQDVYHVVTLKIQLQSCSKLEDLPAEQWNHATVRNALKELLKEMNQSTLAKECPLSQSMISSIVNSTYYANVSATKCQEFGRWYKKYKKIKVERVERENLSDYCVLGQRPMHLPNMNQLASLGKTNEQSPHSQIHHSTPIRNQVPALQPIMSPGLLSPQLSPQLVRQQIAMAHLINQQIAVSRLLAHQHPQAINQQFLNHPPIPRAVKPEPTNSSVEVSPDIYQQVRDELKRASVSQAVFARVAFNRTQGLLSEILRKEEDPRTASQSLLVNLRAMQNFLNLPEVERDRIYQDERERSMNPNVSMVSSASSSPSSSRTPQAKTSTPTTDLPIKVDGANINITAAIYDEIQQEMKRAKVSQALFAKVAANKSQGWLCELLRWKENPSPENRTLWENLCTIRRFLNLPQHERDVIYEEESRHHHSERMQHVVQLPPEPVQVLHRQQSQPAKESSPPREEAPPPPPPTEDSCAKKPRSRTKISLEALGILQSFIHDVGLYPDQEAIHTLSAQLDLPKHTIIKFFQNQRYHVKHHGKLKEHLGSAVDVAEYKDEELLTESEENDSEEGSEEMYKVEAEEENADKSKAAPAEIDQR
Chain of UniProt Q9BRS2 (Q9BRS2 whole entry, looked up): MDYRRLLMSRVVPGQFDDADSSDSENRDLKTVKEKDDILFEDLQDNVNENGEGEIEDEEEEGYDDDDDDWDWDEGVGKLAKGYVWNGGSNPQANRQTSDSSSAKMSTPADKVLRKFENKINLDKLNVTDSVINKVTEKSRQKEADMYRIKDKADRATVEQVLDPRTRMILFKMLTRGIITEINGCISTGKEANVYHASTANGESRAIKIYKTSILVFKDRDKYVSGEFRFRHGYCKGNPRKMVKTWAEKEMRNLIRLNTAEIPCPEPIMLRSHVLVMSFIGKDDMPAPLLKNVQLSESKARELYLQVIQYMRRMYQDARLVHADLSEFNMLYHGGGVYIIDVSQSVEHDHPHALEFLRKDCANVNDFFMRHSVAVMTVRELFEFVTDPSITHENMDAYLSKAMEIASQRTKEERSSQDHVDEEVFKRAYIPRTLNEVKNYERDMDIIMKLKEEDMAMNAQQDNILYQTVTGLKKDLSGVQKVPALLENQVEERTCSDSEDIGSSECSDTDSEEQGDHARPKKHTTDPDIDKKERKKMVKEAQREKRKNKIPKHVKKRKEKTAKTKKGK

Compound in the first assay: CNC(=O)c1ccc(Nc2ncc(C(F)(F)F)c(NCc3nccnc3N(C)S(C)(=O)=O)n2)cc1 [defactinib]
In words: log2 fold change, soluble protein after heating vs DMSO (PISA); higher = thermal stabilisation; K562 lysate, 10 uM; active = over 0.2 and 3.5 SD of the protein, either way, in both replicates (recomputed). The method in brief:
(§1)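 K562 pellets were dounce-homogenised in PBS pH 7.4 with 1 mM MgCl2, and the crude extract at 1 mg/mL protein was treated with 10 μM compound for 30 min. Aliquots were heated for 3 min across 48°C-58°C, pooled, and brought to 0.5% NP-40 at 4°C; soluble protein was the supernatant after 21,000xg for 90 min. Soluble protein was quantified by TMTpro 16plex LC-MS/MS with channel sums equalised, and reported as log2 fold change in thermal stability against DMSO controls, with values from duplicates.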
RAB21 (UniProt Q9UL25): the log2 fold change is -0.025.

With RPS6KA5 (UniProt O75582), the log2 fold change is 0.019.

Turning to RPS26P11 (UniProt Q5JNZ5), the log2 fold change is 0.011.

As for SATB2 (UniProt Q9UPW6), the log2 fold change was -0.022.

Take RAPGEF2, A0A2R8YGD3: the log2 fold change was 0.119.

For the target RPN2 (UniProt P04844), the log2 fold change is -0.006.

For the target RAI14 isoform 2 (UniProt Q9P0K7), the log2 fold change is 0.031.

For RPS18 (UniProt P62269), the log2 fold change was 0.016.

Turning to ROCK1 (UniProt Q13464), the log2 fold change was -0.02.

Take RPTOR (UniProt Q8N122): the log2 fold change is 0.

In the case of RAB1B (UniProt Q9H0U4), the log2 fold change was -0.037.

As for RIOK1 (UniProt Q9BRS2), the log2 fold change was -0.009.

For the target RAE1 (UniProt P78406), the log2 fold change was -0.004.

In the case of REEP5 (UniProt Q00765), the log2 fold change was 0.04.

With RPLP0P6 (UniProt Q8NHW5), the log2 fold change is -0.014.

In the case of SCCPDH (UniProt Q8NBX0), the log2 fold change was 0.028.

In the case of RINT1 (UniProt Q6NUQ1), the log2 fold change is 0.047.

As for SEC61G (UniProt P60059), the log2 fold change is 0.045.

On to SEH1L isoform 1 (UniProt Q96EE3), for which the log2 fold change is -0.028.

Turning to RAD50 isoform 2 (UniProt Q92878), the log2 fold change was 0.026.

As for RIOK3 (UniProt O14730), the log2 fold change was 0.018.

In the case of SEC13 isoform 3 (UniProt P55735), the log2 fold change is -0.06.

As to RAC2 (UniProt P15153), the log2 fold change was 0.007.

Take SEC24D isoform 2 (UniProt O94855): the log2 fold change is 0.012.

SCO2 (UniProt O43819): the log2 fold change is 0.008.

Take RALGAPA1 isoform 6 (UniProt Q6GYQ0): the log2 fold change is 0.069.

With RECQL5 (UniProt O94762), the log2 fold change was 0.068.

Regarding RRAGA (UniProt Q7L523), the log2 fold change was -0.044.

RPS6KB1 (UniProt P23443): the log2 fold change is 0.094.

RANBP2 (UniProt P49792): the log2 fold change was 0.004.

As for RCOR3 isoform 3 (UniProt Q9P2K3), the log2 fold change was 0.009.

Take SCD (UniProt O00767): the log2 fold change is -0.02.

Compound in the next assay: CNc1nc(-c2ccc3c(N)n[nH]c3c2)cc(N2C[C@@H](C(=O)NC3CCCCC3)CC[C@H]2C)n1
The description is as above. The method in brief:
as §1
As for RAB21 (UniProt Q9UL25), the log2 fold change is 0.026.

Turning to RPS6KA5 (UniProt O75582), the log2 fold change is 0.072.

As for RPS26P11 (UniProt Q5JNZ5), the log2 fold change was 0.02.

SATB2 (UniProt Q9UPW6): the log2 fold change was -0.031.

Turning to RAPGEF2, A0A2R8YGD3, the log2 fold change was 0.025.

Regarding RPN2 (UniProt P04844), the log2 fold change is -0.01.

Turning to RAI14 isoform 2 (UniProt Q9P0K7), the log2 fold change is 0.077.

For the target RPS18 (UniProt P62269), the log2 fold change is 0.025.

As to ROCK1 (UniProt Q13464), the log2 fold change is 0.039.

In the case of RPTOR (UniProt Q8N122), the log2 fold change is -0.048.

With RAB1B (UniProt Q9H0U4), the log2 fold change is 0.01.

Consider RIOK1 (UniProt Q9BRS2), for which the log2 fold change was 0.413 (active).

For RAE1 (UniProt P78406), the log2 fold change was -0.044.

Turning to REEP5 (UniProt Q00765), the log2 fold change is 0.035.

For RPLP0P6 (UniProt Q8NHW5), the log2 fold change was 0.023.

Turning to SCCPDH (UniProt Q8NBX0), the log2 fold change is 0.333.

Take RINT1 (UniProt Q6NUQ1): the log2 fold change is -0.072.

In the case of SEC61G (UniProt P60059), the log2 fold change is 0.137.

Turning to SEH1L isoform 1 (UniProt Q96EE3), the log2 fold change is -0.014.

Turning to RAD50 isoform 2 (UniProt Q92878), the log2 fold change was -0.04.

For the target RIOK3 (UniProt O14730), the log2 fold change was 0.12.

SEC13 isoform 3 (UniProt P55735): the log2 fold change is -0.064.

As to RAC2 (UniProt P15153), the log2 fold change is 0.06.

Turning to SEC24D isoform 2 (UniProt O94855), the log2 fold change is -0.008.

As for SCO2 (UniProt O43819), the log2 fold change was -0.007.

On to RALGAPA1 isoform 6 (UniProt Q6GYQ0), for which the log2 fold change was 0.003.

Consider RECQL5 (UniProt O94762), for which the log2 fold change is 0.074.

In the case of RRAGA (UniProt Q7L523), the log2 fold change is -0.045.

For the target RPS6KB1 (UniProt P23443), the log2 fold change was -0.013.

In the case of RANBP2 (UniProt P49792), the log2 fold change is -0.041.

Consider RCOR3 isoform 3 (UniProt Q9P2K3), for which the log2 fold change is -0.014.

As for SCD (UniProt O00767), the log2 fold change is -0.091.

Compound in the next assay: COC(=O)N[C@@H](C)CNc1nccc(-c2cn(C(C)C)nc2-c2cc(Cl)cc(NS(C)(=O)=O)c2F)n1 [encorafenib]
The assay is described as above. A digest of the protocol: as §1
With RAB21 (UniProt Q9UL25), the log2 fold change is 0.005.

Turning to RPS6KA5 (UniProt O75582), the log2 fold change is 0.054.

As to RPS26P11 (UniProt Q5JNZ5), the log2 fold change is 0.007.

SATB2 (UniProt Q9UPW6): the log2 fold change was 0.053.

Consider RAPGEF2, A0A2R8YGD3, for which the log2 fold change is 0.017.

Take RPN2 (UniProt P04844): the log2 fold change is 0.041.

As for RAI14 isoform 2 (UniProt Q9P0K7), the log2 fold change was 0.012.

In the case of RPS18 (UniProt P62269), the log2 fold change was -0.022.

Turning to ROCK1 (UniProt Q13464), the log2 fold change was -0.004.

RPTOR (UniProt Q8N122): the log2 fold change was -0.004.

For the target RAB1B (UniProt Q9H0U4), the log2 fold change was 0.065.

Consider RIOK1 (UniProt Q9BRS2), for which the log2 fold change is 0.006.

In the case of RAE1 (UniProt P78406), the log2 fold change was 0.038.

Consider REEP5 (UniProt Q00765), for which the log2 fold change is 0.001.

As for RPLP0P6 (UniProt Q8NHW5), the log2 fold change is 0.001.

SCCPDH (UniProt Q8NBX0): the log2 fold change was -0.076.

As for RINT1 (UniProt Q6NUQ1), the log2 fold change was 0.01.

Take SEC61G (UniProt P60059): the log2 fold change was -0.02.

With SEH1L isoform 1 (UniProt Q96EE3), the log2 fold change is -0.007.

With RAD50 isoform 2 (UniProt Q92878), the log2 fold change is 0.006.

As to RIOK3 (UniProt O14730), the log2 fold change is 0.058.

Regarding SEC13 isoform 3 (UniProt P55735), the log2 fold change is 0.002.

With RAC2 (UniProt P15153), the log2 fold change was -0.022.

Turning to SEC24D isoform 2 (UniProt O94855), the log2 fold change is 0.029.

As for SCO2 (UniProt O43819), the log2 fold change was 0.027.

Turning to RALGAPA1 isoform 6 (UniProt Q6GYQ0), the log2 fold change is 0.016.

As to RECQL5 (UniProt O94762), the log2 fold change is 0.225.

On to RRAGA (UniProt Q7L523), for which the log2 fold change is -0.032.

For RPS6KB1 (UniProt P23443), the log2 fold change is -0.039.

In the case of RANBP2 (UniProt P49792), the log2 fold change was 0.038.

With RCOR3 isoform 3 (UniProt Q9P2K3), the log2 fold change was 0.012.

Turning to SCD (UniProt O00767), the log2 fold change was -0.097.
